Experimental data from PubChem BioAssay (NCI).
The panel holds about 83,000 compounds, 20% with a hit somewhere; the sample as a whole holds those more often.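 Cells were grown in 96-well plates and exposed to the test compound at a single concentration for 48 hours; results are reported as percent growth, with values below 10 considered active.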 Activity calls are given as the source filed them.

Legend:
Assay in all cases: NCI-60 one-dose screen, 48 h (100 = growth as untreated, 0 = no growth, -100 = all killed)
Settings in all cases: 10 µM unless noted
HCT-15 colon = test system: HCT-15 colon
HT29 colon = test system: HT29 colon
SNB-75 CNS = test system: SNB-75 CNS
SNB-19 CNS = test system: SNB-19 CNS
U251 CNS = test system: U251 CNS
PC-3 prostate = test system: PC-3 prostate
SK-MEL-5 melanoma = test system: SK-MEL-5 melanoma
UACC-62 melanoma = test system: UACC-62 melanoma
LOX IMVI melanoma = test system: LOX IMVI melanoma
SK-MEL-28 melanoma = test system: SK-MEL-28 melanoma
SK-MEL-2 melanoma = test system: SK-MEL-2 melanoma
EKVX NSCLC = test system: EKVX NSCLC
SN12C renal = test system: SN12C renal
UO-31 renal = test system: UO-31 renal
TK-10 renal = test system: TK-10 renal
ACHN renal = test system: ACHN renal
CAKI-1 renal = test system: CAKI-1 renal
A498 renal = test system: A498 renal
CCRF-CEM leukemia = test system: CCRF-CEM leukemia
MOLT-4 leukemia = test system: MOLT-4 leukemia

Measured: growth

COc1ccc(NCc2cn(-c3ccc(C(=O)O)cc3)nc2-c2cc(C(F)(F)F)cc(C(F)(F)F)c2)cc1
inactive: HCT-15 colon 88.8% | HT29 colon 99.1% | SNB-75 CNS 91.9% | SNB-19 CNS 94.9% | U251 CNS 102% | PC-3 prostate 93% | SK-MEL-5 melanoma 98.8% | UACC-62 melanoma 97.3% | LOX IMVI melanoma 99.5% | SK-MEL-28 melanoma 107% | SK-MEL-2 melanoma 101% | EKVX NSCLC 90.3% | SN12C renal 95.4% | UO-31 renal 93.1% | TK-10 renal 110% | ACHN renal 102% | CAKI-1 renal 81.5% | A498 renal 72.1% | CCRF-CEM leukemia 95.9% | MOLT-4 leukemia 86.4%

Oc1cccc2ccc(-c3nnc(SCc4ccc(O)c5ncccc45)o3)nc12
active: HCT-15 colon 8.78% | PC-3 prostate 9.67% | SK-MEL-5 melanoma -63.7% | UACC-62 melanoma 9.35% | LOX IMVI melanoma 8.81% | SK-MEL-2 melanoma 8.17% | SN12C renal 7.07% | UO-31 renal -6.85% | ACHN renal 7.94% | CAKI-1 renal 8.28%
inactive: HT29 colon 56.8% | SNB-75 CNS 34.3% | SNB-19 CNS 12.9% | U251 CNS 13.3% | SK-MEL-28 melanoma 35.2% | EKVX NSCLC 17.5% | TK-10 renal 27.9% | A498 renal 35.2% | CCRF-CEM leukemia 19.6%

NC(N)=Nc1ccc(Oc2ccc(Nc3ccc(Cl)c(C(F)(F)F)c3)cc2)cc1
active: SNB-19 CNS 3% | U251 CNS 3.48% | SK-MEL-5 melanoma 8.32% | LOX IMVI melanoma -96%
inactive: HCT-15 colon 37% | HT29 colon 13.7% | SNB-75 CNS 95.2% | PC-3 prostate 32.5% | UACC-62 melanoma 38.2% | SK-MEL-28 melanoma 56.6% | SK-MEL-2 melanoma 91.6% | EKVX NSCLC 52.4% | SN12C renal 31.7% | UO-31 renal 69.8% | TK-10 renal 95.6% | ACHN renal 73.4% | CAKI-1 renal 69.4% | A498 renal 68.3% | CCRF-CEM leukemia 20.3%

C=CCn1c(SCC(=O)Nc2ccc(C(=O)/C=C/c3cccc([N+](=O)[O-])c3)cc2)nnc1-c1c[nH]c2ccccc12
inactive: HCT-15 colon 91.7% | HT29 colon 98.4% | SNB-75 CNS 97% | SNB-19 CNS 89.4% | U251 CNS 94.4% | PC-3 prostate 77.8% | SK-MEL-5 melanoma 59.5% | UACC-62 melanoma 66.9% | LOX IMVI melanoma 31.1% | SK-MEL-28 melanoma 95.4% | SK-MEL-2 melanoma 93.9% | EKVX NSCLC 89.1% | SN12C renal 85.2% | UO-31 renal 67.8% | TK-10 renal 102% | ACHN renal 91.1% | CAKI-1 renal 87.1% | A498 renal 87.4%

CCCCCc1ccc(S(=O)(=O)Nc2cccc(-c3csc(NC(=O)CN4CCN(C)CC4)n3)c2)cc1
inactive: HCT-15 colon 11.7% | HT29 colon 25.5% | SNB-75 CNS 89.5% | SNB-19 CNS 85% | U251 CNS 49.7% | PC-3 prostate 67.1% | SK-MEL-5 melanoma 50.8% | UACC-62 melanoma 92.2% | SK-MEL-28 melanoma 89.4% | SK-MEL-2 melanoma 100% | EKVX NSCLC 89.2% | SN12C renal 90.6% | UO-31 renal 75% | TK-10 renal 115% | ACHN renal 91.8% | CAKI-1 renal 78.5% | A498 renal 82.9% | CCRF-CEM leukemia 27.2%
active: LOX IMVI melanoma -58%

CCCCCc1ccc(S(=O)(=O)Nc2cccc(-c3csc(NCCN4CCN(C)CC4)n3)c2)cc1
inactive: HT29 colon 19.3% | SNB-75 CNS 92.8% | SNB-19 CNS 79.9% | U251 CNS 45.7% | PC-3 prostate 65.7% | UACC-62 melanoma 85.4% | SK-MEL-28 melanoma 78% | SK-MEL-2 melanoma 102% | EKVX NSCLC 84.2% | SN12C renal 90.6% | UO-31 renal 73.4% | TK-10 renal 120% | ACHN renal 89.9% | CAKI-1 renal 83.1% | A498 renal 85.4% | CCRF-CEM leukemia 16.2%
active: HCT-15 colon -13.2% | SK-MEL-5 melanoma -31.1% | LOX IMVI melanoma -66.9%

NC(N)=Nc1ccc(Oc2cccc(Nc3ccc(Br)c(C(F)(F)F)c3)c2)cc1
active: SNB-19 CNS -15.9% | U251 CNS -78.9% | PC-3 prostate 1.98% | UACC-62 melanoma 7.23% | LOX IMVI melanoma -97.1% | SN12C renal -21.3% | A498 renal 0.698% | CCRF-CEM leukemia 3.83%
inactive: HCT-15 colon 69.9% | HT29 colon 11.5% | SNB-75 CNS 27.1% | SK-MEL-5 melanoma 22.5% | SK-MEL-28 melanoma 58.3% | SK-MEL-2 melanoma 35.6% | EKVX NSCLC 25.5% | UO-31 renal 75.2% | TK-10 renal 54.9% | ACHN renal 68.3% | CAKI-1 renal 39.8%

COc1cc(-c2nc(-c3ccccc3)[nH]c2-c2ccnc(NCCCNS(=O)(=O)c3cccc(F)c3)n2)ccc1Cl
inactive: HCT-15 colon 25.7% | HT29 colon 23.1% | SNB-75 CNS 77.4% | SNB-19 CNS 66.3% | U251 CNS 44.5% | PC-3 prostate 25.2% | SK-MEL-5 melanoma 34.2% | UACC-62 melanoma 44.1% | LOX IMVI melanoma 35.5% | SK-MEL-28 melanoma 55% | SK-MEL-2 melanoma 43.5% | EKVX NSCLC 54.3% | SN12C renal 57.7% | UO-31 renal 35.9% | TK-10 renal 72.3% | ACHN renal 32.8% | CAKI-1 renal 42.9% | A498 renal 70.4% | CCRF-CEM leukemia 24.6%

CNC(=O)c1c(NC(=O)c2cccc(C(F)(F)F)c2F)sc2c1CCC(=O)C2
inactive: SNB-19 CNS 16.5% | PC-3 prostate 14.9% | LOX IMVI melanoma 16% | SK-MEL-28 melanoma 47.8% | EKVX NSCLC 13.1% | SN12C renal 10% | TK-10 renal 34.6% | CCRF-CEM leukemia 13.6%
active: HCT-15 colon 5.54% | HT29 colon 9.35% | SNB-75 CNS 0.105% | U251 CNS 4.78% | SK-MEL-5 melanoma -83.7% | UACC-62 melanoma 7.56% | SK-MEL-2 melanoma 8.04% | UO-31 renal -29.2% | ACHN renal 4.75% | CAKI-1 renal -30.6% | A498 renal -1.35% | MOLT-4 leukemia 7.37%

CS(=O)(=O)c1ncc(-c2ccccc2)cn1
inactive: HCT-15 colon 89.1% | HT29 colon 105% | SNB-75 CNS 110% | SNB-19 CNS 98.1% | U251 CNS 99.3% | PC-3 prostate 100% | SK-MEL-5 melanoma 93% | UACC-62 melanoma 89% | LOX IMVI melanoma 84.6% | SK-MEL-28 melanoma 98% | SK-MEL-2 melanoma 97.6% | EKVX NSCLC 97.1% | SN12C renal 96.4% | UO-31 renal 85.1% | TK-10 renal 97.3% | ACHN renal 97.3% | CAKI-1 renal 107% | A498 renal 86.5% | CCRF-CEM leukemia 86.6%

O=C(CCn1c[n+](CC(=O)c2ccc(-c3ccccc3)cc2)c2ccccc21)Nc1cccc2cccnc12
inactive: HCT-15 colon 93.8% | HT29 colon 51.8% | SNB-75 CNS 41% | SNB-19 CNS 41.6% | U251 CNS 42.9% | PC-3 prostate 30.9% | SK-MEL-5 melanoma 20.8% | UACC-62 melanoma 15.1% | LOX IMVI melanoma 57.9% | SK-MEL-28 melanoma 38.9% | SK-MEL-2 melanoma 65.4% | EKVX NSCLC 61.9% | SN12C renal 53.6% | UO-31 renal 82.6% | TK-10 renal 97.5% | ACHN renal 103% | CAKI-1 renal 77.7% | A498 renal 88.7% | CCRF-CEM leukemia 36.1%

CCNC(=O)N1CCc2cc(OC)c(OCCc3ccc(OC)cc3)cc2C1c1ccc(Cl)cc1C (configuration not stated)
inactive: SNB-75 CNS 37.9% | SNB-19 CNS 26% | U251 CNS 13.1% | PC-3 prostate 26.1% | UACC-62 melanoma 22.8% | SK-MEL-28 melanoma 43.3% | SK-MEL-2 melanoma 14.7% | EKVX NSCLC 37% | SN12C renal 18.6% | UO-31 renal 28.2% | TK-10 renal 54.2% | ACHN renal 23.1% | CAKI-1 renal 23.3% | CCRF-CEM leukemia 38.2%
active: HCT-15 colon 9.66% | HT29 colon 2.45% | SK-MEL-5 melanoma -10.8% | LOX IMVI melanoma 8.72% | A498 renal -12.8%

NS(=O)(=O)c1ccc(Nc2nc(Nc3ccccc3)nc3nnc(SCC(=O)NC4CCCCC4)n23)cc1
inactive: HCT-15 colon 104% | HT29 colon 113% | SNB-75 CNS 115% | SNB-19 CNS 101% | U251 CNS 104% | PC-3 prostate 98.5% | SK-MEL-5 melanoma 105% | UACC-62 melanoma 92.3% | LOX IMVI melanoma 101% | SK-MEL-28 melanoma 105% | SK-MEL-2 melanoma 106% | EKVX NSCLC 103% | SN12C renal 100% | UO-31 renal 80.8% | TK-10 renal 104% | ACHN renal 99.1% | CAKI-1 renal 83.7% | A498 renal 97.2% | CCRF-CEM leukemia 101%

CC1=NC2=NC(=O)/C(=C3/N=C(C)C=C(c4ccccc4)N3N)NN2C(c2ccccc2)=C1
inactive: HCT-15 colon 107% | HT29 colon 109% | SNB-75 CNS 116% | SNB-19 CNS 96.3% | U251 CNS 105% | PC-3 prostate 96.7% | SK-MEL-5 melanoma 99.1% | UACC-62 melanoma 88.7% | LOX IMVI melanoma 102% | SK-MEL-28 melanoma 109% | SK-MEL-2 melanoma 108% | EKVX NSCLC 83.8% | SN12C renal 100% | UO-31 renal 78.6% | TK-10 renal 168% | ACHN renal 101% | CAKI-1 renal 83.2% | A498 renal 127% | CCRF-CEM leukemia 109% | MOLT-4 leukemia 104%

N#Cc1ccccc1Cn1c2nc(=N)c3ccccc3c-2nc2ccccc21
inactive: HCT-15 colon 41.5% | HT29 colon 15.4% | SNB-75 CNS 93.8% | SNB-19 CNS 65.8% | U251 CNS 70.4% | PC-3 prostate 56.8% | SK-MEL-5 melanoma 32.5% | UACC-62 melanoma 56.5% | LOX IMVI melanoma 51.1% | SK-MEL-28 melanoma 90.2% | SK-MEL-2 melanoma 87.9% | EKVX NSCLC 49.4% | SN12C renal 61.5% | UO-31 renal 51.3% | TK-10 renal 102% | ACHN renal 56.4% | CAKI-1 renal 50.9% | A498 renal 69.7% | CCRF-CEM leukemia 70.6%

CCN(CC)c1ccc2c(c1)Oc1nc(N)c(C#N)c(N)c1C2Sc1ccc(C)cc1 (configuration not stated)
active: HCT-15 colon -83.8% | HT29 colon -23.5% | SNB-75 CNS -82.3% | SNB-19 CNS -97.4% | U251 CNS -78.5% | PC-3 prostate -88.5% | SK-MEL-5 melanoma -96.4% | UACC-62 melanoma -88.5% | LOX IMVI melanoma -92.2% | SK-MEL-28 melanoma -94.5% | SK-MEL-2 melanoma -83.2% | EKVX NSCLC -97.2% | SN12C renal -69.7% | UO-31 renal -99.7% | TK-10 renal -90.6% | ACHN renal -98.8% | CAKI-1 renal -97.9% | A498 renal -85.2% | CCRF-CEM leukemia -19.7% | MOLT-4 leukemia -14.2%
